Bioassay records: PubChem, National Center for Advancing Translational Sciences (NCATS)
Sampled rows, rich in hits. Any-hit rate of the full collection: about 7.4%.
SMN2 splice up – qHTS Assay for Enhancers of SMN2 Splice Variant Expression; HEK293 SMN2-luciferase splicing reporter, luminescence, 30-36 h; Potency, µM (top dose mostly 46.1 µM), for the others: at the top dose activity change, positive = activation, most hits filed as activators; 210,000 tested, 2.8% active; AID 1458, 2008; also: % of control where 0% means no effect; nearly all actives have a fitted effect of over 55% in size
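HEK293 cells carry an SMN2 […]–luciferase reporter in which exon 7 inclusion puts luciferase in frame. Cells were plated 10-12 h before compound addition, then incubated 30-36 h at 37C. ONE-Glo luminescence was read; sodium butyrate at 4.5 mM final served as control.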
Rab9 promoter act – qHTS Assay for Rab9 Promoter Activators | Huh7 Rab9 promoter-luciferase reporter, luminescence, 24 h | Potency, µM (top dose mostly 9.22 µM), for inactives: top-dose activation, negative = inhibition, actives largely listed as activators | 320,000 tested, 2.8% active | AID 485297, 2010; also: % of control where 0% means no effect; nearly all actives have a fitted effect of over 60% in size
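Cell-based reporter: Huh7 stable for Rab9 promoter-driven luciferase, plated in reduced-serum medium with 10% FBS at 1500 cells/well, compound-treated 24 h at 37 °C, luminescence read after 10 min reagent.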
FLuc modulator – qHTS profiling assay for firefly luciferase inhibitor/activator using purifed enzyme and Km concentrations of substrates (counterscreen for miR-21 project) | Luciferin 4-monooxygenase (Photinus pyralis), P08659 | AID 588342, 2011 | purified FLuc, Km substrates, luminescence inhibition | 360,000 tested, 6.9% active | Potency, µM (highest dose often 57.5 µM), for the others: at the top dose activity change, negative = inhibition, hits mostly inhibitors;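 also: plate controls were vehicle for no effect and reference inhibitor for full effect; nearly all actives have a fitted effect of over 55% in size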
Target sequence (P08659 whole entry, looked up): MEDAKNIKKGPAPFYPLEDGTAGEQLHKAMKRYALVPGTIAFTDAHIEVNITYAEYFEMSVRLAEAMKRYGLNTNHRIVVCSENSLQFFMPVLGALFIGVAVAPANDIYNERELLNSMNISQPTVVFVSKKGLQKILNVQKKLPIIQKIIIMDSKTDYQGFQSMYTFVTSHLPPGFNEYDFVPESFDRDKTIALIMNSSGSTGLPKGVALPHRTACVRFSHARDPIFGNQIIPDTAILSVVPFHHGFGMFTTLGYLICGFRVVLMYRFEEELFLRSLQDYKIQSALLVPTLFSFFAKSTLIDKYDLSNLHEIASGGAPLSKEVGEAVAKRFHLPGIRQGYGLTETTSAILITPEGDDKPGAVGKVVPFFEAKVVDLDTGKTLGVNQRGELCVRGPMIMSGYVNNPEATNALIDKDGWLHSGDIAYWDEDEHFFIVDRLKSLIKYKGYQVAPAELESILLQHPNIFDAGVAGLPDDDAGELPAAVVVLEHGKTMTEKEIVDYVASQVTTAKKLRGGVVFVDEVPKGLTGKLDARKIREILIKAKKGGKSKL
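Purified P. pyralis luciferase (10nM final) with 10uM D-luciferin and 10uM ATP (Km levels) in 50mM Tris acetate pH 7.5, 10mM Mg acetate, 0.01% Tween-20, 0.05% BSA; qHTS 6-point titration, ~60 µM downward; luminescence read.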
ELG1 genotoxic – qHTS screen for small molecules that induce genotoxicity in human embryonic kidney (HEK293T) cells expressing luciferase-tagged ELG1 | HEK293T ELG1-luciferase reporter, luminescence, 16 h | Potency, µM (highest dose often 46 µM), for the others: top-dose activity change, positive = activation, most hits filed as activators | 330,000 tested, 1.3% active | AID 504466, 2011; also: % of control where 0% means no effect; nearly all actives have a fitted effect of over 60% in size
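Cells (2,000/well) expressing the ELG1-luciferase fusion are dosed by pin tool and kept 16 hr at 37 °C, 5% CO2. Signal comes from ONE-Glo luciferase reagent after 30 min at room temperature.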
NPC1 prom act – qHTS Assay for NPC1 Promoter Activators; Huh7 NPC1 promoter luciferase reporter, 24 h; AID 485313, 2010; Potency, µM (titrated, usually from 9.22 µM), for the others: at the highest dose activation, most hits filed as activators; 320,000 tested, 2.4% active; also: % of control where 0% means no effect; nearly all actives have a fitted effect of over 60% in size
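Luciferase expression driven by the NPC1 promoter was measured in stably transfected Huh7 cells after a 24 h compound incubation, using a luciferase reagent and a luminescence read.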
* marks the source's active call; other numbers are inactive results; ? = inconclusive; / = no result shown; [ ] = another dose, or the depositor's remark. Calls follow the shape of the dose curve; as a rule, active = well fitted curve in the direction sought with a large enough effect; inconclusive = small, poorly fitted or top-dose-only effect, or another doubt; inactive = no such curve, though single readings can be large; an effect the other way counts as inactive or inconclusive. Potency is read from the fitted curve at half-maximal effect.

SMILES	SMN2 splice up	Rab9 promoter act	FLuc modulator	ELG1 genotoxic	NPC1 prom act
CCn1c(-c2cc(Br)cc(OC)c2O)nc2cc(S(=O)(=O)N(C)C)ccc21	-15%	-6%	-1%	-14%	-5%
CC(=O)c1ccc(S(=O)(=O)N2CCN(c3nc(-c4cccnc4)nc4ccccc34)CC2)cc1	/	1%	6%	-7%	-6%
COC(=O)N[C@H](C[N+](=O)[O-])C(C)(C)C	-4%	/	/	/	/
CC(C)CCN1C(=O)c2ccc(C(=O)Nc3ccc(O)cc3C(=O)O)cc2C1=O	/	2%	19µM*	-1%	1%
Cc1ccc2oc(C(=O)Nc3nonc3C)c(C)c2c1	/	3.2µM*	7.6µM*	?	?
Cc1c(NC(=O)CN2CCN(c3ccc(F)cc3)CC2)c(=O)n(-c2ccccc2)n1C	-8%	-2%	0%	0%	-1%
C/C(=N\Nc1nc2ccccc2s1)c1ccc(Br)s1	/	15%	15µM*	-8%	26%
CNC(=O)CCC(=O)Nc1ccc(C)cc1	-34%	-1%	0%	1%	1%
Clc1ccc(COn2c(-c3ccccc3)nc3ccccc32)cc1	-9%	-1%	-14%	-3%	-8%
COc1ccc(-n2ccc3ccccc32)cc1	/	-2%[1.84 µM]	24µM*	0%	-7%
Cc1[nH]c2ccccc2c1C(=O)C(=O)N1CCN(C(=O)c2ccco2)CC1	-24%	1%	6%	-1%	-2%
CCCCN(C)C(=O)c1cc2cc3ccc(OC)cc3nc2o1	/	3.5µM*	3.8µM*	?	4µM*
COc1ccccc1NC(=O)Nc1ccc(C)cn1	/	7%	?	6%	21%
Cc1ccc(Nc2c(-c3ccc(C)cc3)nc3ccc(C)cn23)cc1	8%	/	-2%	/	/
Cc1ccc(OCCC(=O)OCC(=O)c2c(N)n(C)c(=O)n(C)c2=O)cc1	/	1%	-11%	-4%	4%
Cc1cccc(C)c1NC(=O)CCc1nnc2ccc(N3CCCC3)nn12	/	-2%	3%	4%	0%
CCOc1ccc(/C=C/C2=NNC(=O)CC2)cc1	11µM*	?	15µM*	18µM*	?
COc1ccc(CCNC(=O)CSc2nnc(-c3ccccc3)c3ccccc23)cc1OC	2%	-6%	3%	-3%	-3%
N/C(=N\OC(=O)Cc1ccccc1)c1ccccc1Cl	9%	26%	?	10%	13%
CC(=O)c1c(C)n(-c2ccc(Cl)cc2)c2ccc(OC(=O)COc3ccccc3)cc12	-11%	/	5%	/	/
CN(C)C(CNS(=O)(=O)c1ccc(Cl)cc1F)c1ccco1 (stereo unspecified)	/	/	/	1%	/
CCC(C)n1c(=N)c(S(=O)(=O)c2ccc(C)cc2)cc2c(=O)n3cc(C)ccc3nc21 (stereo unspecified)	2%	/	-1%	/	/
Cc1ccc(S(=O)(=O)Nc2c(C)nc3nc(C)[nH]n3c2=O)c(C)c1	11%	2%	-1%	0%	3%
COc1cc(NC(=O)c2ccc(C)cc2)c(OC)cc1NC(=O)CN1CCCCC1	-1%	21%	19µM*	-5%	23%
COc1cccc(-n2cc(-c3ccc(F)cc3)[nH]c2=S)c1	/	0.32µM*	?	?	1.6µM*
SMILES	SMN2 splice up	Rab9 promoter act	FLuc modulator	ELG1 genotoxic	NPC1 prom act
CN(Cc1ccco1)C(=O)CSc1nc(C2CC2)n(-c2ccccc2)n1	/	5%	11%	2%	-1%
CC1CCN(C(=O)COC(=O)/C=C/c2ccco2)CC1	/	/	/	13%	/
CC(C)CSc1nsc(N)n1	20%	?	?	16µM*	?
CCC(C)NC(=O)c1cc(-c2ccc(OC)cc2)on1 (stereo unspecified)	10µM*	3.2µM*	6µM*	?	2.8µM*
O=C(Nn1c(SCc2cccc([N+](=O)[O-])c2)nc2ccccc2c1=O)c1ccccc1	?	20%	?	14%	-2%
O=C(Nc1ccccc1)c1nc2ccccc2s1	3.2µM*	2.5µM*	1.1µM*	2.9µM*	2.8µM*
O=C(NCC(=O)N1CCCCC1)c1sc2ccccc2c1Cl	/	2.2µM*	8.5µM*	?	1.8µM*
COc1cc(/C=C2\N=C(c3ccccc3)OC2=O)ccc1OC(C)=O	/	2%	15µM*	0%	23%
Cc1ccc(CN(C)C(=O)c2cccc(S(=O)(=O)N3CCc4ccccc4C3)c2)o1	/	-1%	4%	2%	-2%
CCCCCC(=O)Nc1ccc2oc(-c3cncc(Br)c3)nc2c1	11µM*	1.6µM*	7%	?	0.71µM*
O=C(Nc1nnc(C(F)(F)F)s1)c1cccnc1	11µM*	4.5µM*	12µM*	12%	?
Cc1cccc(NC(=O)CSc2nnc(CNC(=O)c3c(F)cccc3Cl)o2)c1C	6%	/	6%	/	/
Nc1nc2ccc(C(=O)Nc3ccccc3)cc2s1	/	3.2µM*	19µM*	?	3.5µM*
COc1ccc(S(=O)(=O)N(CC(=O)NCC2CCCO2)C2CCCCC2)cc1OC (stereo unspecified)	/	-2%	2%	0%	-1%
O=C(NCc1ccncc1)Nc1ccc2c(c1)OCO2	/	?	?	7%	-1%
CCOC(=O)c1c(N)sc2c(OC)c(Br)ccc12	-10%	/	19µM*	/	/
Fc1ccc(C[n+]2csc3ccccc32)cc1	2%	2%	7.6µM*	4%	-4%
O=C(Nc1nc2c(s1)CCCC2)C1COc2ccccc2O1 (stereo unspecified)	0.5µM*	0.32µM*	0.76µM*	0.58µM*	0.56µM*
CCOC(=O)C(/C=C(\C#N)C(=O)OCC)=C(/N)N1CCN(c2ccccc2)CC1	1%	-1%	4%	2%	-1%
CC1=CN2C(=N)/C(=C/c3ccco3)C(=O)N=C2S1	3.5µM*	1.8µM*	1.5µM*	?	2.5µM*
COc1cc(NC(=O)CSc2nc(-c3ccccc3)no2)cc(OC)c1	/	/	1%	/	/
O=C(Nc1ccncc1)c1ccc2c(c1)C(=O)N(CC1CCCO1)C2=O (stereo unspecified)	-3%	-1%	-6%	2%	-2%
O=C(Nc1ccc(OC(F)F)c(Cl)c1)Nc1ccc2c(c1)OCO2	-12%	6%	?	-3%	18%
O=C(Nc1ccc(Cl)cc1)c1cc(-c2cccs2)on1	/	5%	?	?	2%
CCc1ccc(NC(=S)NCc2ccccc2)cc1	11µM*	?	?	11%	27%
Cc1ccc(NC(=O)Cn2c(=O)n(Cc3ccccc3)c(=O)c3c(C)c(C(=O)N(C)C)sc32)c(C)c1	/	/	-1%	/	/
Cc1ccc(NC(=S)c2nc3ccccc3[nH]2)c(C)c1	5.6µM*	3.5µM*	1.7µM*	?	3.5µM*
